Measured values as given in PubChem BioAssay (EPA / NIEHS).
Activity calls are given as the source filed them. How the source made its calls: active means hit-call score of the fitted dose curve at least 0.9, where 1 is the maximum; inactive means score below 0.9.

Experiment: ATG_TAL_CIS: Attagene CIS-FACTORIAL HepG2 Assay for human TAL Basal Promoter (AID 2282966);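 further: background control endpoint measuring basal TAL promoter reporter mRNA not a specific factor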
Conditions: HepG2 Attagene cis-factorial TAL promoter reporter; actives raise or lower the signal
How it was run: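 RT-PCR plus capillary electrophoresis quantifies reporter mRNA induction in transiently transfected HepG2 cells after 24 h chemical treatment. DMSO serves as negative control and baseline for bidirectional fitting.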

Structure (SMILES) | outcome
N#Cc1c(-c2ccc(Cl)cc2)[nH]c(C(F)(F)F)c1Br | inactive
Cc1ccc2c(c1N)C(=O)c1ccccc1C2=O | inactive
OCC(F)(F)OC(F)(F)C(F)(F)OC(F)(F)C(F)(F)OC(F)(F)F | inactive
CCN(CC)c1ccccc1 | inactive
Cc1cccc(N)c1 | inactive
CCC1(c2ccccc2)C(=O)N=C(O)NC1=O (stereo not given) | inactive
O=C(O)CF | inactive
O=[N+]([O-])c1ccccc1 | inactive
CC(C)(C)c1ccc(O)cc1 | inactive
CC(C)CBr | inactive
CCCCC(CC)COC(=O)c1c(Br)c(Br)c(Br)c(Br)c1C(=O)OCC(CC)CCCC (stereo not given) | inactive
C=CC(=O)OCC(F)(F)C(F)F | inactive
O=[N+]([O-])c1ccc(Cl)c(Cl)c1 | inactive
O=[N+]([O-])c1cc(Cl)ccc1Cl | inactive
O=S(=O)(c1ccc(O)cc1)c1ccc(O)cc1 | inactive
CCOC(=O)c1ccccc1N | inactive
O=C(O)C(Cl)Cl | inactive
Cc1ccc(N)cc1N | inactive
OCC(F)(F)OC(F)(F)C(F)(F)OC(F)(F)CO | inactive
Nc1ccc(Cl)cc1 | inactive
c1cc2c3c(cccc3c1)CC2 | inactive
OCC1CO1 (stereo not given) | inactive
Cn1[nH]nnc1=S | inactive
O=C(O)C1C(C(=O)O)C2(Cl)C(Cl)=C(Cl)C1(Cl)C2(Cl)Cl (stereo not given) | inactive
CC(O)C#N (stereo not given) | inactive
Oc1ccc(I)cc1 | inactive
CCNc1nc(Cl)nc(NC(C)(C)C)n1 | inactive
CCOC(=O)c1ccccc1C(=O)OCC | inactive
Cc1ccc([N+](=O)[O-])cc1C | inactive
Cc1ccc(O)cc1C | inactive
